Several values for one entry are separate records, joined by “and”; a condition that tells them apart may be missing. Equal values may be shown once. Results filed as inconclusive are left out. Activity calls are given as the source filed them. Unless noted, calls come from the whole dose curve; as a rule, active = well fitted curve in the direction sought with a large enough effect; inconclusive = small, poorly fitted or top-dose-only effect, or another doubt; inactive = no such curve, though single readings can be large; an effect the other way counts as inactive or inconclusive.
How the values were obtained:
[1] = AP1 Signaling Pathway (AID 357; active = well fitted curve in either direction with a large enough effect, not every such curve was filed as active;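 note: ME-180 reporter cells stimulated with EGF at its EC50 level; % is set by controls: 0 for no effect and ±100 for the full control effect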); settings: ME-180 AP-1-bla reporter, EGF-induced, beta-lactamase ratio, 5 h; at 7.69 µM (top of the series) unless noted
Procedure, shortened: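 A ratiometric CCF4 readout (405 nm excitation; 460 and 530 nm emission) quantified AP-1-driven beta-lactamase in ME-180 cells after 5 h with compound and EC50 EGF; AC50 values were derived for activators and inhibitors.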

[2] = NFAT Signaling Pathway (AID 444; active = well fitted curve in either direction with a large enough effect, not every such curve was filed as active;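 note: carbachol stimulus at about its EC50 of 1 µM final; % is set by controls: 0 for no effect and ±100 for the full control effect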); settings: Jurkat NFAT-bla M1, carbachol, beta-lactamase ratio, 5 h; at 7.69 µM (top of the series) unless noted
Procedure, shortened: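 Jurkat cells carrying an NFAT-driven β-lactamase reporter and co-transfected muscarinic M1 receptor were treated with compound plus carbachol (1 uM final, an EC50 level) for 5 h at 37 °C. CCF4 loading followed for 1 h at RT; 460/530 nm ratio gave %activity.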

[3] = target: Glucocorticoid receptor (Homo sapiens) (UniProt P04150); assay: GR-GFP Redistribution (AID 450;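 active = compounds whose dose series gives a full or clear partial fitted curve of increased nuclear translocation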; note: potency is the fitted concentration of half-maximal effect); settings: U2OS GR-GFP nuclear translocation, laser cytometry, 2 h
[4] = target: Glucocorticoid receptor (Homo sapiens) (UniProt P04150); assay: GR-EFC Redistribution (AID 451; calls by dose curve; note: potency is the fitted concentration of half-maximal effect); settings: CHO-K1 GR-EFC translocation, beta-gal luminescence, 2 h
Procedure, shortened: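 CHO-K1 cells stably expressing nuclear-localized β-gal enzyme acceptor and GR fused C-terminally to the enzyme donor fragment; ligand-driven nuclear translocation restores β-gal by complementation. Compounds titrated up to 46 uM final, 2 h at 37 °C; luminescence read.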

[5] = target: Mitogen-activated protein kinase 10 (Mus musculus) (UniProt Q61831); assay: JNK3 AlphaScreen Assay (AID 530; active = well fitted curve in either direction with a large enough effect, not every such curve was filed as active;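 note: kinase came from lysate of stimulated human HepG2 cells; signal reports phosphorylation of biotinylated GST-cJun 1-79 at Ser73 with 10 µM ATP; % is set by controls: 0 for no effect and ±100 for the full control effect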)
Procedure, shortened: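 Biotinylated GST-cJun(1-79) served as substrate for JNK3 in HepG2 lysates stimulated with IL-1beta and TNF-alpha. ATP was 10 uM final, pH 7.6. Ser73 phosphorylation was quantified by AlphaScreen (680 nm excitation).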

[6] = target: Cytochrome P450 3A4 (Homo sapiens) (UniProt P08684); assay: qHTS Assay for Inhibitors and Substrates of Cytochrome P450 3A4 (AID 884); note: nearly all actives have a fitted effect of over 50% in size; note: potency is the fitted concentration of half-maximal effect
Procedure, shortened: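 Luminescent readout of luciferin produced by CYP3A4 (20 nM) dealkylation of Luciferin-PPXE, 25 uM (its KM). NADPH-driven reaction ran 60 min at RT after 10 min compound preincubation; data scaled to 57 uM ketoconazole as 100% inhibition.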

[7] = target: Cytochrome P450 3A4 (Homo sapiens) (UniProt P08684); assay: qHTS Assay for Activators of Cytochrome P450 3A4 (AID 885); note: nearly all actives have a fitted effect of over 65% in size
Procedure, shortened: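 Human CYP3A4 dealkylates Luciferin-PPXE to luciferin, which luciferase detection converts to light. Substrate was at its KM (25uM), buffer 200mM KPO4, reaction 60 min at RT.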

[8] = Confirmation and Secondary Assay for Modulators of Hemoglobin Beta Chain Splicing at IVS2 654 locus (AID 910);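 note: per-well total GFP intensity by laser scanning cytometry after 2-day treatment; % of control where 0% means no effect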
Procedure, shortened: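 HeLa cells stably carrying EGFP interrupted by mutant beta-globin IVS2-654 intron (CMV-driven) were treated with compound for 2 days at 37C; corrected splicing was scored as total peak GFP intensity per well (488 nm excitation, 500-520 nm emission).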

[9] = qHTS Assay for Identification of Small Molecule Agonists for Hypoxia Response Element Signaling Pathway (AID 914; active = well fitted activation curve with a large enough effect in the signal ratio, with a control signal flat, not every such curve was filed as active; the % refers to the signal ratio; note: potency is the fitted concentration of half-maximal effect); settings: ME-180 (cervical carcinoma) HRE-bla reporter, beta-lactamase ratio, CoCl2, 17 h; activation: stronger effect = higher value
Procedure, shortened: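 A beta-lactamase reporter under hypoxia response element control in ME-180 cells served as the system. Compound titrations plus EC50 CoCl2 ran 17 h at 37 degrees Celsius; AC50 values were fitted from %Activity.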

[10] = qHTS Assay for Lipid Storage Modulators (AID 1519; calls by dose curve); settings: Drosophila S3 cells, BODIPY lipid droplet/cell ratio, laser cytometry, cells loaded with oleic acid
Procedure, shortened: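 Cells seeded at 5,000 per well were treated with compounds over a concentration series and loaded with oleic acid (400 uM, as added). Lipid droplet fluorescence (488 nm excitation, 500-530 nm channel) was read by laser-scanning cytometry and normalized to 20 uM Triacsin C.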

[11] = target: Ubiquitin carboxyl-terminal hydrolase 1 (Homo sapiens) (UniProt O94782); assay: Inhibitors of USP1/UAF1: Pilot qHTS (AID 504865);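 note: rhodamine fluorescence freed from ubiquitin-rhodamine substrate followed over time; top concentration of the series differs between compounds; % is set by controls: 0 for no effect and ±100 for the full control effect; nearly all actives have a fitted effect of over 35% in size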
Procedure, shortened: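 USP1/UAF1 complex (1nM) preincubated with compound 15 min at room temperature, then Ub-Rho substrate (150nM final) added. Fluorescence read kinetically at 480/540 nm, 6 reads every 60 seconds. Buffer: 50mM HEPES pH 7.8, 0.5mM EDTA, 0.1 mg/ml BSA, 1mM TCEP, 0.01% Tween-20.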

[12] = Confirmation and Secondary Assay for Modulators of Hemoglobin Beta Chain Splicing at IVS2 705 locus (AID 930);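 note: HeLa cells stably expressing the EGFP-705 splicing reporter; GFP fluorescence per well restored by corrected splicing of the IVS2-705 intron in EGFP; % of control where 0% means no effect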
Procedure, shortened: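 Fluorescence gain (488 nm laser, 500-520 nm PMT) reflects restored correct splicing of a mutant IVS2-705 intron inside EGFP in stably transfected HeLa cells after 2-day compound treatment.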

[13] = target: Rap guanine nucleotide exchange factor 3 (Homo sapiens) (UniProt O95398); assay: Confirmatory qHTS for antagonist of cAMP-regulated guanine nucleotide exchange factor 3 (EPAC1) (AID 1645880);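 note: plate controls were DMSO only for no effect and full effect of the ATA control for full effect; nearly all actives have a fitted effect of over 55% in size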
Procedure, shortened: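 Released BODIPY-GDP fluoresces less than Rap1-bound BODIPY-GDP; the signal is followed at 480/540 nm at 5-min intervals over 30 min, after 5 min at room temperature. Reactions contain 100 nM EPAC1, 250 nM RAP1B-BODIPY-GDP and 50 uM GDP; results are normalized to ATA and DMSO.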

[14] = target: Rap guanine nucleotide exchange factor 3 (Homo sapiens) (UniProt O95398); assay: Confirmatory qHTS for agonist of cAMP-regulated guanine nucleotide exchange factor 3 (EPAC1) (AID 1645881);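 note: EPAC1 catalysed release of BODIPY-GDP from Rap1B seen as fluorescence loss; 100% = effect of cAMP agonist control; nearly all actives have a fitted effect of over 75% in size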
[15] = target: Rap guanine nucleotide exchange factor 4 (Homo sapiens) (UniProt Q8WZA2); assay: Confirmatory qHTS for agonist of cAMP-regulated guanine nucleotide exchange factor 4 (EPAC2) (AID 1645884);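 note: nucleotide exchange releases bodipy-GDP from Rap1 and this lowers its fluorescence; % is set by controls: 0 for no effect and ±100 for the full control effect; nearly all actives have a fitted effect of over 65% in size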
[16] = target: Rap guanine nucleotide exchange factor 4 (Homo sapiens) (UniProt Q8WZA2); assay: Confirmatory qHTS for antagonist of cAMP-regulated guanine nucleotide exchange factor 4 (EPAC2) (AID 1645885); note: % is set by controls: 0 for no effect and ±100 for the full control effect; nearly all actives have a fitted effect of over 25% in size
[17] = target: Rap guanine nucleotide exchange factor 3 (Homo sapiens) (UniProt O95398); assay: Counterscreen qHTS for antagonist of cAMP-regulated guanine nucleotide exchange factor 3 (EPAC1) (AID 1645888); note: % of control where 0% means no effect
Procedure, shortened: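 Measured: fluorescence of BODIPY-GDP bound to Rap1B, which falls as exchange proceeds. Conditions include 50 uM competing GDP, 5 and 30 min reads, and a later cAMP challenge for antagonist detection.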

[18] = target: Cytochrome P450 1A2 (Homo sapiens) (UniProt P05177); assay: p450-cyp1a2 (AID 410; calls by dose curve; note: potency is the fitted concentration of half-maximal effect;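 for activity change, negative = inhibition: -100% = full effect of reference inhibitor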)
Procedure, shortened: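 Read-out is luminescence from luciferin produced by CYP1A2 demethylation of Luciferin-ME (100uM, at Km). Detection reagent stopped the 60 min NADPH-dependent reaction; signals were normalized to 57 uM furafylline.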

[19] = Primary qHTS for small molecule stabilizers of the endoplasmic reticulum resident proteome: Secreted ER Calcium Modulated Protein (SERCaMP) assay (AID 1508630); note: % is set by controls: 0 for no effect and ±100 for the full control effect
Procedure, shortened: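 The SH-SY5Y reporter protocol was run at 3 concentrations up to 38.3 uM (primary) or 11 concentrations (follow-up): 16 h compound, 100 nM thapsigargin for 4 h, then extracellular luciferase luminescence.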

[20] = target: 3',5'-cyclic-AMP phosphodiesterase 4B (Homo sapiens) (UniProt Q07343); assay: qHTS Assay for Inhibitors of PDE-IV (AID 607; active = well fitted activation curve with a large enough effect in the main read-out, with a control signal flat, not every such curve was filed as active; note: % of control where 0% means no effect)
Procedure, shortened: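 HEK293 ACTOne cells with CNG channel (1000/well), endogenous PDE4; membrane potential dye, compounds up to 22.9 uM final. Fluorescence Ex 535/Em 590; RO 20-1724 (100 uM final) as reference.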

[21] = target: Cytochrome P450 2C9 (Homo sapiens) (UniProt P11712); assay: qHTS Assay for Inhibitors and Substrates of Cytochrome P450 2C9 (AID 883); note: % is set by controls: 0 for no effect and ±100 for the full control effect; nearly all actives have a fitted effect of over 60% in size
Procedure, shortened: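 Human CYP2C9 (10nM) hydroxylated Luciferin-H (100uM, at its KM) to luciferin in 25mM KPO4. Compound was preincubated 10 min at 37C, then NADPH regeneration started a 60 min reaction at 37C. Luminescence was read after detection reagent, normalized to 57uM sulphaphenazole.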

[22] = target: Cytochrome P450 2C19 (Homo sapiens) (UniProt P33261); assay: qHTS Assay for Inhibitors and Substrates of Cytochrome P450 2C19 (AID 899); note: potency is the fitted concentration of half-maximal effect; nearly all actives have a fitted effect of over 60% in size
Procedure, shortened: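 Human CYP2C19 (5nM) with Luciferin-H EGE at 10uM (its KM) in 50mM KPO4 was preincubated with compound for 10 min at 37C. NADPH regeneration started a 60 min 37C reaction. Luciferin was read by luminescence, normalized to 57uM ketoconazole.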

[23] = measured here: cell count channel max response
[24] = measured here: lipid channel max response

Sequence of Cytochrome P450 1A2 (Homo sapiens) (P05177 whole entry, looked up): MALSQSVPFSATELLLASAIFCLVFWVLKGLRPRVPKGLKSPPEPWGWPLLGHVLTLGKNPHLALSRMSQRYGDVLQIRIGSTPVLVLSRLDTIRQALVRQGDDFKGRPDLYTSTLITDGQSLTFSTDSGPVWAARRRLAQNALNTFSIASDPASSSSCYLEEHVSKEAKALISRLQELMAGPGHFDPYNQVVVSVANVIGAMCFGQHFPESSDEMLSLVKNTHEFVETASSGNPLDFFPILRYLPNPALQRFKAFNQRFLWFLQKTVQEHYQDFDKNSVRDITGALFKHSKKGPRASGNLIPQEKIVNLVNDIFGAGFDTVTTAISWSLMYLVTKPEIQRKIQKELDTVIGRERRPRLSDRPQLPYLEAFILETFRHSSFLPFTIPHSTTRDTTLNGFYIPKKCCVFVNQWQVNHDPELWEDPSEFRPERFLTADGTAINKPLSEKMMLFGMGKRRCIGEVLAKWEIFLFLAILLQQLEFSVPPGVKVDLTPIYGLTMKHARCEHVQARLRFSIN
Sequence of Rap guanine nucleotide exchange factor 4 (Homo sapiens) (Q8WZA2 whole entry, looked up): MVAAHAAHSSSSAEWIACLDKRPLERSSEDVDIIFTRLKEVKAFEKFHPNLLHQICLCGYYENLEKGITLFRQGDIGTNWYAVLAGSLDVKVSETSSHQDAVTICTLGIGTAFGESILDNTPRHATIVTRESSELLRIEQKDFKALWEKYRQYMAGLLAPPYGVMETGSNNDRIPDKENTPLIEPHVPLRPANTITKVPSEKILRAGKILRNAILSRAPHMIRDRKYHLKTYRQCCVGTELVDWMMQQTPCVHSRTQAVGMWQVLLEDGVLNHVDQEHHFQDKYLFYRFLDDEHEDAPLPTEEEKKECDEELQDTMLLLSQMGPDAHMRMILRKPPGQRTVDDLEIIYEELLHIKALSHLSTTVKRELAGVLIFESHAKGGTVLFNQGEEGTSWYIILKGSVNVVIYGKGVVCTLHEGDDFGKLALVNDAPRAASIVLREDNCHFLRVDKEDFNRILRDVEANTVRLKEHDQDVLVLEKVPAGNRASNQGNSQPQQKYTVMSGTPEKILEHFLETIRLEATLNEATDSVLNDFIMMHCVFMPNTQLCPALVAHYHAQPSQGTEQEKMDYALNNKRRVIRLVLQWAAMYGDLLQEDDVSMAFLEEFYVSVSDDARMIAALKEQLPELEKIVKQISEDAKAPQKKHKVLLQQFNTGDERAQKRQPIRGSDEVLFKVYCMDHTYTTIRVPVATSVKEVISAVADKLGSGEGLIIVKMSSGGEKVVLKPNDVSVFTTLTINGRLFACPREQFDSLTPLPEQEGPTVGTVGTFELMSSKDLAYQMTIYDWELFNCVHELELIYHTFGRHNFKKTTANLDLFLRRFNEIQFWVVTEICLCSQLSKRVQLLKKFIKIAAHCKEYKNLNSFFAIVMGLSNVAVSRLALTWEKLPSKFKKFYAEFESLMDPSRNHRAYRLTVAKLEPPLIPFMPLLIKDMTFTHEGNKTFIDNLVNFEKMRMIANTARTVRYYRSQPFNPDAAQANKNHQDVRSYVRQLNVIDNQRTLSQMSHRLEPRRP
Sequence of Rap guanine nucleotide exchange factor 3 (Homo sapiens) (O95398 whole entry, looked up): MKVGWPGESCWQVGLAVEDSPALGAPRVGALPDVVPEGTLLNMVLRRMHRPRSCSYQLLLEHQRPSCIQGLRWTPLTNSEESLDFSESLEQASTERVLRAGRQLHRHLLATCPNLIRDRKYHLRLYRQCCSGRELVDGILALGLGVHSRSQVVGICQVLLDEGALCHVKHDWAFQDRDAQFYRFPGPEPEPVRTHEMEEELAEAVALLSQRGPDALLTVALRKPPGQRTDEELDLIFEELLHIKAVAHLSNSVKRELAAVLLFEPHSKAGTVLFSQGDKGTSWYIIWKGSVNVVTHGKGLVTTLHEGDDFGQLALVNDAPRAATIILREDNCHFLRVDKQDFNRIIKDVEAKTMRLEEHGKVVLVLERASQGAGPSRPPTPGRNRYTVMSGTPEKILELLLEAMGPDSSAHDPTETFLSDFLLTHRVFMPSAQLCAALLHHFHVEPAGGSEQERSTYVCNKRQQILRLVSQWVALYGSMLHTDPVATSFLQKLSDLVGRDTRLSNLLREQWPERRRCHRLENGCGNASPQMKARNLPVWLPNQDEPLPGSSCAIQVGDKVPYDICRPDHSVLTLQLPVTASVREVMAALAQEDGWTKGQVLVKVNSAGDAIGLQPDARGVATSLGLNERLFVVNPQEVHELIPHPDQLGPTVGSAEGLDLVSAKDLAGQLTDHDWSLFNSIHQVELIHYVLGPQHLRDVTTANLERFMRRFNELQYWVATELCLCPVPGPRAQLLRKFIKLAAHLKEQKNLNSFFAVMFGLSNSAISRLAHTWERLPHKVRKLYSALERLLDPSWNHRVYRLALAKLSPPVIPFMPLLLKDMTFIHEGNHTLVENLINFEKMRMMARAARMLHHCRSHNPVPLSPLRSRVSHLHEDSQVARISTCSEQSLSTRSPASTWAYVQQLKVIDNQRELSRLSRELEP
Sequence of Glucocorticoid receptor (Homo sapiens) (P04150 whole entry, looked up, the tested form may be a part): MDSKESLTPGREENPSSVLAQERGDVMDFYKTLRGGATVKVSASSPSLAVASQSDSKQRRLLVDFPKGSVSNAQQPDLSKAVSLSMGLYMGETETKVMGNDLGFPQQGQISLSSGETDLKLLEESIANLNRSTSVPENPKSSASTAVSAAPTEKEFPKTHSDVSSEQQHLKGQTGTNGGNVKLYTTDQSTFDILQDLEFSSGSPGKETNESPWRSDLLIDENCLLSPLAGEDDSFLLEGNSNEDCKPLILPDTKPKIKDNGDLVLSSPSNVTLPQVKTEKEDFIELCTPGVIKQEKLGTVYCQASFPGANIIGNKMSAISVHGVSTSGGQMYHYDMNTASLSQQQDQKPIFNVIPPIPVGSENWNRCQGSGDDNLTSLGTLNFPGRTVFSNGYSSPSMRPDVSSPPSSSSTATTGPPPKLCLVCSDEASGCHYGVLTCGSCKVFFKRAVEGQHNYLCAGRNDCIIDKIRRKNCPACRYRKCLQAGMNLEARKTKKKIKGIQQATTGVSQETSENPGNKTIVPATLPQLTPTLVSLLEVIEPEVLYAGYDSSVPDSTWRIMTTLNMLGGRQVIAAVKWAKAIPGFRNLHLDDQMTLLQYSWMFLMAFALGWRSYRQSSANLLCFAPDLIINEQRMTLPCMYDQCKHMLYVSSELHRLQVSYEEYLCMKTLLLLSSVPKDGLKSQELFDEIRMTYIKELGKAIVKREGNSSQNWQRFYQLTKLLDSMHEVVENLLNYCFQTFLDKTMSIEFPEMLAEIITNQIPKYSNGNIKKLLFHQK
Sequence of Ubiquitin carboxyl-terminal hydrolase 1 (Homo sapiens) (O94782 whole entry, looked up): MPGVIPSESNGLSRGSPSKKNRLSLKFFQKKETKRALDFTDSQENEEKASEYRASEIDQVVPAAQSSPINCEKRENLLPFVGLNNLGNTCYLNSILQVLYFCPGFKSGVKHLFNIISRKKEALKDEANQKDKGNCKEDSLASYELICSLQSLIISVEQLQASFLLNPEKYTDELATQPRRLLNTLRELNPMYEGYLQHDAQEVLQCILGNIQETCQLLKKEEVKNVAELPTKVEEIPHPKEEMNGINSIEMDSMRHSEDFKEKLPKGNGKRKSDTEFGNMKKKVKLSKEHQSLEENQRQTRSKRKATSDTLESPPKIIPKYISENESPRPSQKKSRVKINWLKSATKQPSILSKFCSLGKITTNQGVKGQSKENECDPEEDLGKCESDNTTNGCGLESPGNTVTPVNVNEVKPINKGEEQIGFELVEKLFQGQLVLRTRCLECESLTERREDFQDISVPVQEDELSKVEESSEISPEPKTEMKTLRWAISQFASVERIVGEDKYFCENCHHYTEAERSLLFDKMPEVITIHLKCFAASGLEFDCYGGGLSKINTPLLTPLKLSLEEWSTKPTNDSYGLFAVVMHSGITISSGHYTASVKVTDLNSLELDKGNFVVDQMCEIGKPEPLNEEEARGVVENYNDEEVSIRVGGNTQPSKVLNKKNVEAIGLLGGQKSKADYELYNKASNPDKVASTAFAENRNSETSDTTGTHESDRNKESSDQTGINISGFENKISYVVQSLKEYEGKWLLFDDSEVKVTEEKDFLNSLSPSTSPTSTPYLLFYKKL
Sequence of Cytochrome P450 3A4 (Homo sapiens) (P08684 whole entry, looked up): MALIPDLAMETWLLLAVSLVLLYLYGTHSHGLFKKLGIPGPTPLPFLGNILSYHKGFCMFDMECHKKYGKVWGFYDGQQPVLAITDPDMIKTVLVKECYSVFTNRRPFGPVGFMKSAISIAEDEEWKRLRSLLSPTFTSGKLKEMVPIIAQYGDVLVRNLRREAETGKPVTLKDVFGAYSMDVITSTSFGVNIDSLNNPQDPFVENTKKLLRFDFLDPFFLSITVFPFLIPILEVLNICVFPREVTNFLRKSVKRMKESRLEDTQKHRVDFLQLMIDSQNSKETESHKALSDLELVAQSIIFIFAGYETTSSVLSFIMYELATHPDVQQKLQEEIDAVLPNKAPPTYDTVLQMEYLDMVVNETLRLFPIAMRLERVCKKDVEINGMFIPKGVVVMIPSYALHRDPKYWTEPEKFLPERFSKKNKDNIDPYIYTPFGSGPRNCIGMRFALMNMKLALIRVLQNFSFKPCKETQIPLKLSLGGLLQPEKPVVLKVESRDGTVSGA
Sequence of Cytochrome P450 2C19 (Homo sapiens) (P33261 whole entry, looked up): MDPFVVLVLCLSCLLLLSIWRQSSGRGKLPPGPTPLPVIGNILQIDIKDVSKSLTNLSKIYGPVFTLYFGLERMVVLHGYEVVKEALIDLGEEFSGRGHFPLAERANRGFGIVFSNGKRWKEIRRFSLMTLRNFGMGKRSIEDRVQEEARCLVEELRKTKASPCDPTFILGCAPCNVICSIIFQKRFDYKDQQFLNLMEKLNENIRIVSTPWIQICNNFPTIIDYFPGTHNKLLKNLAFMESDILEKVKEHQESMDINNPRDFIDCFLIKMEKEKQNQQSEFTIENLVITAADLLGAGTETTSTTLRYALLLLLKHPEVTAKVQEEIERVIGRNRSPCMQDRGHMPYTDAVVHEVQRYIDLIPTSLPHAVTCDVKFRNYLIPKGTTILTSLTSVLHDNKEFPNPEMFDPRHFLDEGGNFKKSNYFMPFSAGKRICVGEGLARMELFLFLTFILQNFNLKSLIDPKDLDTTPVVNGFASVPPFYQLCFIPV

O=c1ccc2cc(O)c(O)cc2o1
inactive: activity change, negative = inhibition [1] 12.2% [at 17.2 µM] | activity change, negative = inhibition [2] 28.9% [at 17.2 µM] | Potency [3] > 20.6 µM | Potency [4] > 20.6 µM | Potency [5] | Potency [6] | Potency [7] | Potency [8] | activity change, negative = inhibition ([10]; at 25.7 µM (top of the series)) -3.37% | activity change, negative = inhibition ([10]; at 57.5 µM (top of the series)) -7.91% | Potency [11]
-16.4% and -4.98%: max response [10, 23]
-18.9% and -8.28%: max response [10, 24]
active: Potency [9] 10 µM

Nc1ccc(C(=O)O)c(O)c1 (tested in a mixture with another compound)
inactive: activity change, negative = inhibition ([10]; at 57.5 µM (top of the series)) 15.3%
22.7%: max response [10, 24]
6.65%: max response [10, 23]

C=CCc1ccc(OC(=O)c2ccccc2)c(OC)c1
active: Potency [6] 5.01 µM
15.6%: max response [10, 24]
inactive: Potency [7] | Potency [8] | outcome [12] | activity change, negative = inhibition ([10]; at 57.5 µM (top of the series)) 6.62% | Potency [13] | Potency [14] | Potency [15] | activity change, negative = inhibition [16] -4.91% [at 12.7 µM] | activity change, negative = inhibition [17] -3.32% [at 30.8 µM]
5.85%: max response [10, 23]

CN=C1N[C@H](c2ccccc2)N(c2ccccc2)S1
active: Potency [18] 1.26 µM
inactive: Potency [3] > 46 µM | Potency [4] > 46 µM | Potency [5] | Potency [11] | outcome [19]

N[C@@H](C(=O)O)c1ccc(O)c(C(=O)O)c1
inactive: Potency [18] | Potency [3] > 46 µM | Potency [4] > 46 µM | Potency [5] | Potency [20] | Potency [21] | Potency [11] | outcome [19]

CCCCCCCNS(=O)(=O)c1cccc2c(Cl)cccc12
inactive: Potency [3] > 46 µM | Potency [4] > 46 µM | Potency [7] | outcome [19]
active: Potency [18] 6.31 µM | Potency [6] 7.94 µM | Potency [22] 0.126 µM

— PubChem BioAssay (NCATS)
